Results filed as inconclusive are left out. Active and inactive are the calls of the source. The call rests on the fitted dose curve; in most records, active means well fitted cell-killing curve with a large enough effect; inconclusive means small, poorly fitted or top-dose-only effect; inactive means flat fitted curve, though single readings scatter.
Test: Cell Viability - LYMP2-022 (AID 987); further: nearly all actives have a fitted effect of over 55% in size;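 on viability change, negative = cytotoxic: 0% = DMSO alone and full effect = tetraoctylammonium bromide at 92 µM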
Settings: LYMP2-022 lymphoblastoid cell viability; series mostly up to 92.2 µM; viability change, negative = cytotoxic: at the top concentration
Description: NIH Chemical Genomics Center [NCGC]
NIH Molecular Libraries Screening Centers Network [MLSCN]
National Institutes of Environmental Health Sciences [NIEHS]
National Toxicology Program [NTP]
We have developed a 1536-well cell-based assay for quantitative high throughput screening (qHTS) against a number of cell lines to determine in vitro cytotoxicity of small molecules. This particular assay uses a human lymphoblastoid cell line (LYMP2-022) purchased from Coriell Institute for Medical Research.
NCGC Assay Protocol Summary:
The CellTiter-Glo luminescent cell viability assay (Promega) is a homogeneous method to measure the number of viable cells in culture. The end point readout of this assay is based on quantitation of intracellular ATP, an indicator of metabolic activity, using the luciferase reaction. Luciferase catalyzes the oxidation of beetle Luciferin to oxyluciferin and light in the presence of ATP. The luminescent signal is proportional to amount of ATP present.
Using the CellTiter-Glo luminescent cell viability assay, the amount of cellular ATP was measured in the lymphoblastoid cell line with complete culture medium following compound treatment for 24 hours. The assay was performed in opaque white Kalypsys 1536-well plates. In the screen, tetraoctylammonium bromide was used as positive control. Library compounds were measured for their ability to cause acute toxicity in the cell line, as reflected by a decrease in intracellular ATP levels, in a concentration-dependent manner. […] AC50 values were determined from concentration-response data modeled with the standard Hill equation.
qHTS protocol for CellTiter Glo lymphoblastoid cellular assay
[Step] [Parameter] [Value] [Description]
1. Reagent; 5 uL; 2500 lymphoblastoid cells/well
2. Time; 5 hr; 37 C incubation
4. Controls; 23 nL; Tetraoctylammonium bromide 6.4pM to 92 uM
5. Time; 24 hr; 37 C incubation
6. Reagent; 5 uL; CellTiter Glo reagent
7. Time; 30 min; Room Temperature
8. Detection; Luminescence; Viewlux plate reader
Keywords: cell viability, cytotoxicity, lymphoblastoid cell line, luminescence, NTPHTS, NTPHTS_NCGC, NIEHS, DSSTox, MLSMR, MLSCN, NIH Roadmap, qHTS, NCGC
Potency means the concentration at half of the fitted maximal effect.

Structure (SMILES)	viability change, negative = cytotoxic	Potency
C[C@]1(O)CC[C@H]2[C@@H]3CCC4=CC(=O)CC[C@]4(C)[C@@]3(F)[C@@H](O)C[C@@]21C	-24.9% (inactive)	–
O=P1(N(CCCl)CCCl)NCCCO1 (configuration not stated)	-0.319% (inactive)	–
C[C@]12CCC(=O)C=C1CC[C@@H]1[C@@H]2CC[C@@]2(C)[C@H]1CC[C@]2(C)O	-10.6% (inactive)	–
COc1cc(OC)c(OC)cc1C=O	-11.6% (inactive)	–
CC(C)c1cccc(C(C)C)c1O	-3.7% (inactive)	–
CC(C)NC(C)C	-0.734% (inactive)	–
Nc1ccccc1C(=O)O	-10.3% (inactive)	–
NCCc1ccc(O)cc1	-0.702% (inactive)	–
CCCC(C)(COC(N)=O)COC(N)=O	-8.32% (inactive)	–
Nc1ccccc1	-4.29% (inactive)	–
CCC(C)(C)c1ccc(O)cc1	-11.7% (inactive)	–
COP(=S)(OC)Oc1ccc(SC)c(C)c1	2.43% (inactive)	–
Oc1ccc(Cl)cc1	-6.12% (inactive)	–
Clc1ccc(C(c2ccc(Cl)cc2)C(Cl)(Cl)Cl)cc1	-1.58% (inactive)	–
C[C@]12CCC(=O)C=C1CC[C@@H]1[C@@H]2CC[C@]2(C)C(=O)CC[C@@H]12	–	inactive
O=C(O)CCCc1ccc(N(CCCl)CCCl)cc1	–	39.8 µM (active)
CCOC(=O)CC(SP(=S)(OC)OC)C(=O)OCC (configuration not stated)	-17.8% (inactive)	–
